From PubChem
DT40 TDP1 no CPT: qHTS for Inhibitors of human tyrosyl-DNA phosphodiesterase 1 (TDP1): qHTS in cells in absence of CPT. DT40 Tdp1-/- hTDP1 cells, no CPT, ATP luminescence, 48 h. Potency, µM (top dose mostly 46.2 µM), without a hit: at the highest dose activity change, negative = growth inhibition, most hits filed as inhibitors. 420,000 tested, 15% active; further: potency means the concentration at half of the fitted maximal effect; nearly all actives have a fitted effect of over 55% in size
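DT40 Tdp1-/-;hTDP1 cells, no CPT (DMSO vehicle only), 400 cells/well; compounds pin-transferred; ≥48 hr, 37 °C; CellTiter-Glo 30 min RT dark, luminescence read.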
ELG1 DNA repair: qHTS screen for small molecules that inhibit ELG1-dependent DNA repair in human embryonic kidney (HEK293T) cells expressing luciferase-tagged ELG1; HEK293T ELG1-luciferase reporter, luminescence, 16 h; DNA damage induced by 5-fluorouridine; Potency, µM (top dose mostly 46.1 µM), without a hit: top-dose activity change, negative = inhibition, actives largely listed as inhibitors; 330,000 tested, 2.3% active; AID 504467, 2011; further: potency means the concentration at half of the fitted maximal effect; nearly all actives have a fitted effect of over 55% in size
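Luminescence from the luciferase reporter, measured 30 min after ONE-Glo reagent at room temperature, was the read-out. Beforehand, 2,000 cells per well were exposed for 16 hr at 37 °C to 5-fluorouridine together with compound or vehicle.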
HT1080 IDH1KD tx: qHTS for induction of synthetic lethality in tumor cells producing 2HG: qHTS for the HT-1080-IDH1KD cell line | Potency, µM (series often up to 46.1 µM), for inactives: top-dose activity, negative = toxicity, hits mostly cytotoxic | AID 686971, 2013 | HT-1080 IDH1 knockdown viability, ATP luminescence, 48 h | 360,000 tested, 2% active;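 further: potency means the concentration at half of the fitted maximal effect; 0% = DMSO wells and -100% = cell-free medium wells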
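After a 2 h attachment period, IDH1KD HT-1080 cells took pin-transferred compound for 48 h at 37 °C; ATP-based luminescence after 10 min room-temperature reagent incubation reported viability.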
DT40 TDP1 CPT: qHTS for Inhibitors of human tyrosyl-DNA phosphodiesterase 1 (TDP1): qHTS in cells in presence of CPT. Potency, µM (series often up to 46.2 µM), for the others: at the highest dose activity change, negative = growth inhibition, actives largely listed as inhibitors. 420,000 tested, 12% active. AID 686979, 2013. chicken DT40 Tdp1-/-;hTDP1 cells + 20 nM CPT, ATP luminescence, 48 h; further: potency means the concentration at half of the fitted maximal effect; nearly all actives have a fitted effect of over 55% in size
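Chicken DT40 Tdp1-/- cells complemented with human TDP1, 400 cells/well, exposed to compounds plus 20 nM camptothecin for at least 48 h at 37 C; viability read as ATP content by CellTiter-Glo luminescence.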
HT1080-NT tox: qHTS for induction of synthetic lethality in tumor cells producing 2HG: qHTS for the HT-1080-NT fibrosarcoma cell line. HT-1080-NT fibrosarcoma viability, CellTiter-Glo ATP luminescence, 48 h. Potency, µM (highest dose often 46.1 µM), for inactives: top-dose activity, negative = less viability, usual class: cytotoxic. 360,000 tested, 1.6% active;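 further: NT is the 2HG producing partner of a matched IDH1 knockdown line; potency means the concentration at half of the fitted maximal effect; 0% = DMSO-treated cells and -100% = media-only wells without cells; nearly all actives have a fitted effect of over 55% in size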
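Toxicity toward the 2HG-producing NT line was scored as %Activity, normalised to DMSO and no-cell wells, from CellTiter-Glo luminescence after 48 hours' treatment.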
IL-1B inflam inh: qHTS for Inhibitors of Inflammasome Signaling: IL-1-beta AlphaLISA Primary Screen | THP-1 LPS/ATP IL-1B secretion, AlphaLISA, 16 h; hits give low values | activity change, % at 57.5 µM | 360,000 tested, 4.7% active; in the data active means activity change below about -50%; inconclusive means mostly about -30% to -49%
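Secreted IL-1B measured by AlphaLISA bead assay after 16 h compound exposure of THP-1 cells; compounds (final up to 57.5 uM) added 1 h before LPS (250 ng/mL) and ATP (1.25 mM) stimulation; lower signal means less secretion.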
* = called active by the depositor. Hits are enriched below; roughly 19% of the tested compounds scored in any of these assays. Unless noted, the call rests on the fitted dose curve; in most records, active means well fitted curve in the direction sought with a large enough effect; inconclusive means small, poorly fitted or top-dose-only effect, or another doubt; inactive means no such curve, though single readings can be large; an effect the other way counts as inactive or inconclusive. Unless noted, on the % scale 0 is the no-effect control and ±100 the full control effect.

For OC(c1ccc(F)cc1)c1nc(-c2ccoc2)cs1 (stereo not given) the results were DT40 TDP1 no CPT -12.4%, HT1080 IDH1KD tx 3.3%, DT40 TDP1 CPT -26.9%, HT1080-NT tox 21.6% and IL-1B inflam inh -8.7.
Screening CCOC(=O)c1cccc(NC(=O)CC2C(=O)N(c3ccc(OC)cc3)C(=O)N2C2CCCC2)c1 (stereo not given) returned DT40 TDP1 no CPT 23.1µM* and DT40 TDP1 CPT 23.1µM*.
`Cc1ccc(C)n1-c1nnc(N2CCCC(C(=O)NCc3cccc(F)c3)C2)s1` (stereo not given) gave DT40 TDP1 no CPT -16.6% and DT40 TDP1 CPT inconclusive.
COc1ccccc1C(O)c1ncc(-c2cccc(C(F)(F)F)c2)[nH]1 (stereo not given) was read as DT40 TDP1 no CPT inconclusive, HT1080 IDH1KD tx -19.7%, DT40 TDP1 CPT -8.5%, HT1080-NT tox inconclusive and IL-1B inflam inh -19.6.
Screening Clc1cccc(CN2CCc3c([nH]c4ccccc34)C2)c1 returned DT40 TDP1 no CPT inconclusive, ELG1 DNA repair inconclusive, HT1080 IDH1KD tx inconclusive, DT40 TDP1 CPT inconclusive, HT1080-NT tox inconclusive and IL-1B inflam inh -98.3*.
For O=C(Nc1ccncc1)OCc1ccccc1 the results were DT40 TDP1 no CPT 20.6µM*, ELG1 DNA repair -25.1%, HT1080 IDH1KD tx -6.0%, DT40 TDP1 CPT inconclusive, HT1080-NT tox -14.3% and IL-1B inflam inh -16.0.
COC(=O)c1c(C)[nH]c(C(=O)C(C)OC(=O)c2cc(C)oc2C)c1C (stereo not given) was read as DT40 TDP1 no CPT 16.4µM*, ELG1 DNA repair -6.8%, HT1080 IDH1KD tx -23.3%, DT40 TDP1 CPT inconclusive, HT1080-NT tox 9.6% and IL-1B inflam inh 8.1.
O=C(CCCN1C(=O)/C(=C/c2cccc(Br)c2)SC1=S)Nc1cccnc1 was read as DT40 TDP1 no CPT 16.4µM*, ELG1 DNA repair 9.2µM*, HT1080 IDH1KD tx inconclusive, DT40 TDP1 CPT inconclusive, HT1080-NT tox inconclusive and IL-1B inflam inh -89.6*.
Screening O=C(Nc1ccc2oc(Cc3ccc(Cl)cc3)nc2c1)c1cccnc1 returned DT40 TDP1 no CPT inconclusive, ELG1 DNA repair inconclusive, HT1080 IDH1KD tx -12.4%, DT40 TDP1 CPT inconclusive, HT1080-NT tox inconclusive and IL-1B inflam inh -67.5*.
For Cc1ccc2[nH]c(=O)c(CN(CCc3ccccc3)Cc3nnnn3CC3CCCO3)cc2c1 (stereo not given) the results were DT40 TDP1 no CPT inconclusive, ELG1 DNA repair -12.7%, HT1080 IDH1KD tx -4.6%, DT40 TDP1 CPT inconclusive, HT1080-NT tox -4.1% and IL-1B inflam inh -22.5.
Screening COCC(=O)N1CCC(Oc2ccc(C(=O)NC(C)c3nccs3)cc2)CC1 (stereo not given) returned DT40 TDP1 no CPT -5.1%, ELG1 DNA repair 4.7%, HT1080 IDH1KD tx 19.0%, DT40 TDP1 CPT -1.5%, HT1080-NT tox 16.3% and IL-1B inflam inh 1.6.
Cc1ccccc1C(=O)Nc1nc(-c2ccc(Br)cc2)ns1 was read as DT40 TDP1 no CPT 20.6µM* and DT40 TDP1 CPT 16.4µM*.
CNC(=S)N/N=C(\C)c1ccccc1 was read as DT40 TDP1 no CPT 13µM*, ELG1 DNA repair inconclusive, HT1080 IDH1KD tx -28.1%, DT40 TDP1 CPT 7.31µM*, HT1080-NT tox inconclusive and IL-1B inflam inh -22.1.
COc1ccccc1CNC(=O)C(=O)c1cn(CC(=O)N2CCCC2)c2ccccc12 was read as DT40 TDP1 no CPT -21.3%, ELG1 DNA repair 11.7%, HT1080 IDH1KD tx -2.7%, DT40 TDP1 CPT inconclusive, HT1080-NT tox -6.4% and IL-1B inflam inh -10.4.
Screening CCOc1ccccc1C1C(C(=O)Nc2ccccc2)=C(C)Nc2nc(SCC(=O)c3ccc(C)cc3)nn21 (stereo not given) returned DT40 TDP1 no CPT 9.2µM* and DT40 TDP1 CPT 7.31µM*.
For COc1ccc(NC(=O)N(Cc2cc3cc(OC)c(OC)cc3[nH]c2=O)CC2CCCO2)cc1 (stereo not given) the results were DT40 TDP1 no CPT inconclusive, ELG1 DNA repair inconclusive, HT1080 IDH1KD tx -2.5%, DT40 TDP1 CPT inconclusive, HT1080-NT tox 3.8% and IL-1B inflam inh -8.9.
Cc1nc(SCc2ccc(OCCC(C)C)cc2)n[nH]1 was read as DT40 TDP1 no CPT inconclusive, ELG1 DNA repair inconclusive, HT1080 IDH1KD tx -4.9%, DT40 TDP1 CPT 14.6µM*, HT1080-NT tox -3.3% and IL-1B inflam inh 22.6.
Screening Cc1cccc(N2CCN(C(=O)Cc3ccc(-n4c(=O)[nH]c5ccsc5c4=O)cc3)CC2C)c1 (stereo not given) returned DT40 TDP1 no CPT inconclusive, ELG1 DNA repair inconclusive, HT1080 IDH1KD tx 3.2%, DT40 TDP1 CPT 3.5%, HT1080-NT tox -5.9% and IL-1B inflam inh -16.3.
`CCC(=O)C1=C(c2ccc(Cl)cc2)N(C(=O)CC)n2c(C)nnc2S1` gave DT40 TDP1 no CPT 7.31µM* and DT40 TDP1 CPT 8.2µM*.
Screening Cc1ccc(-c2cccc(C3CC=CC4C3C(=O)N(Cc3ccccc3)C4c3cc(C)ccc3F)c2)cc1 (stereo not given) returned DT40 TDP1 no CPT 14.6µM*, ELG1 DNA repair 2.2%, HT1080 IDH1KD tx -0.8%, DT40 TDP1 CPT 16.4µM*, HT1080-NT tox -19.6% and IL-1B inflam inh 32.9.
O=C1OCC2=C1C(c1cccc(Cl)c1)CC(=O)N2c1ccc(C(F)(F)F)cc1 (stereo not given) was read as DT40 TDP1 no CPT 1.1% and DT40 TDP1 CPT -5.9%.
For COCC(C)n1c(C)cc(C(=O)COC(=O)/C=C/c2cccc(F)c2)c1C (stereo not given) the results were DT40 TDP1 no CPT inconclusive, ELG1 DNA repair 0.5%, HT1080 IDH1KD tx -0.9%, DT40 TDP1 CPT inconclusive, HT1080-NT tox -9.7% and IL-1B inflam inh -8.4.
